Here are results for 6 compounds from PubChem BioAssay (NCI).

Test systems include NCI-H23 lung; NCI-H322M lung; HOP-62 NSCLC; NCI-H460 lung; HOP-92 NSCLC; NCI-H522 lung; A549/ATCC NSCLC; 786-0 renal; COLO 205 colon; DU-145 prostate; K-562 leukemia; MALME-3M melanoma; MDA-MB-231 breast; RXF 393 renal; SF-268 CNS; SF-295 CNS; SF-539 CNS; UACC-257 melanoma; M14 melanoma; HCT-15 colon.
Assay in all cases: NCI-60 one-dose screen, 48 h (100 = growth as untreated, 0 = no growth, -100 = all killed)
Conditions in all cases: 10 µM unless noted

Compounds without any hit were thinned out: in the full panel of roughly 83,000, 20% have a hit.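 The test compound was applied at a single concentration to cells in 96-well plates for 48 hours, and percent growth was recorded.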 A number with no mark means an inactive call. Calls of active or inactive are those of the source. How the source made its calls: active means growth percent below 10; inactive means the rest.

As to `CN1CCN(Cc2ccc(C(=O)Nc3cncc(C#Cc4cnc(N)c5ccccc45)c3)cc2C(F)(F)F)CC1`, the growth was -41.8% (active) in the experiment on NCI-H23 lung; -31.5% (active) in the experiment with NCI-H322M lung; -48.4% (active) in the experiment with HOP-62 NSCLC; -80.8% (active) in the experiment with NCI-H460 lung; 45.2% with HOP-92 NSCLC; -54.3% (active) with NCI-H522 lung. Moreover, the growth in the experiment with A549/ATCC NSCLC was -67.8% (active); with 786-0 renal, -82.1% (active); with COLO 205 colon, -50.9% (active); in the experiment with DU-145 prostate it was -87.2% (active); in the experiment with K-562 leukemia, -46% (active); in the experiment with MALME-3M melanoma it was -86.9% (active). In addition, the growth is -82.2% (active) with MDA-MB-231 breast; -81.5% (active) with RXF 393 renal; -69.5% (active) in the experiment with SF-268 CNS; -82.7% (active) with SF-295 CNS; -95.9% (active) with SF-539 CNS; -75% (active) in the experiment on UACC-257 melanoma. Also, the results for the growth with M14 melanoma and in the experiment on HCT-15 colon were -85.2% (active) and -37.6% (active), respectively.
Take `OC(CNC1CCCCC1)Cn1c2ccc(I)cc2c2cc(I)ccc21` (stereo not given): the growth was 76.6% in the experiment with NCI-H23 lung; 75.8% in the experiment on NCI-H322M lung; 74.4% in the experiment on HOP-62 NSCLC; 70.1% in the experiment with NCI-H460 lung; -0.53% (active) in the experiment on HOP-92 NSCLC; 67.5% in the experiment with NCI-H522 lung. Further, the growth is 75% in the experiment with A549/ATCC NSCLC; 77.7% in the experiment on 786-0 renal; 104% in the experiment with COLO 205 colon; 101% in the experiment with DU-145 prostate; 54.4% in the experiment on K-562 leukemia; 68.9% in the experiment on MALME-3M melanoma. Further, the growth in the experiment with MDA-MB-231 breast was 56.3%; with RXF 393 renal, 78.3%; with SF-268 CNS it was 91.8%; with SF-295 CNS it was 47.2%; in the experiment on SF-539 CNS, 77.5%; in the experiment on UACC-257 melanoma, 84.8%. The values for the growth in the experiment with M14 melanoma and in the experiment with HCT-15 colon were 68.7% and 65.7%, respectively.
For the compound `COc1ccc(C2=Nn3c(NN)nnc3SC2)cc1`, the growth in the experiment on NCI-H23 lung was 95.9%; in the experiment on NCI-H322M lung, 95.2%; in the experiment on HOP-62 NSCLC it was 104%; in the experiment with NCI-H460 lung, 112%; in the experiment with HOP-92 NSCLC, 105%; in the experiment on NCI-H522 lung, 75.5%. In addition, the growth in the experiment on A549/ATCC NSCLC is 87.2%; with 786-0 renal it was 104%; in the experiment on COLO 205 colon, 108%; in the experiment on DU-145 prostate it was 103%; with K-562 leukemia, 83.3%; in the experiment with MALME-3M melanoma, 109%. In addition, the growth with MDA-MB-231 breast is 103%; in the experiment with RXF 393 renal it was 95.8%; in the experiment on SF-268 CNS, 100%; with SF-295 CNS it was 106%; in the experiment with SF-539 CNS it was 95.6%; with UACC-257 melanoma, 84.3%. In addition, the figures for the growth with M14 melanoma and with HCT-15 colon were 113% and 114%, respectively.
As to `CC(C)C[C@H](C(=O)N[C@H](C(N)=O)C(C)C)N1CC=CCN(OCc2ccccc2)S1(=O)=O`, the growth with NCI-H23 lung is 111% [2.5 µM]; in the experiment on NCI-H322M lung it was 105% [2.5 µM]; with HOP-62 NSCLC it was 99.3% [2.5 µM]; in the experiment with NCI-H460 lung, 110% [2.5 µM]; with HOP-92 NSCLC, 82.9% [2.5 µM]; in the experiment on NCI-H522 lung, 86.4% [2.5 µM]. Further, the growth with A549/ATCC NSCLC was 94.5% [2.5 µM]; in the experiment on 786-0 renal it was 102% [2.5 µM]; in the experiment with COLO 205 colon it was 105% [2.5 µM]; in the experiment with DU-145 prostate it was 131% [2.5 µM]; with K-562 leukemia it was 100% [2.5 µM]; in the experiment with MALME-3M melanoma, 113% [2.5 µM]. Further, the growth in the experiment on MDA-MB-231 breast is 93.4% [2.5 µM]; in the experiment with RXF 393 renal it was 111% [2.5 µM]; in the experiment with SF-268 CNS, 108% [2.5 µM]; in the experiment on SF-295 CNS, 114% [2.5 µM]; in the experiment with SF-539 CNS, 99.9% [2.5 µM]; in the experiment with UACC-257 melanoma, 91.2% [2.5 µM]. Also, the results for the growth with M14 melanoma and in the experiment with HCT-15 colon were 100% [2.5 µM] and 104% [2.5 µM], respectively.
`COc1ccccc1N1C(=N)S/C(=C\c2ccc(OCc3ccccc3F)cc2)C1=O`: the growth with NCI-H23 lung is 79.8%; in the experiment with NCI-H322M lung, 81.6%; with HOP-62 NSCLC it was 98.8%; with NCI-H460 lung it was 77.4%; with HOP-92 NSCLC, 81.1%; with NCI-H522 lung, 65.7%. Besides, the growth in the experiment with A549/ATCC NSCLC is 80.3%; with 786-0 renal it was 87.9%; with COLO 205 colon, 112%; with DU-145 prostate, 102%; in the experiment with K-562 leukemia it was 62.2%; with MALME-3M melanoma it was 118%. Also, the growth is 51.4% in the experiment on MDA-MB-231 breast; 65.8% in the experiment on RXF 393 renal; 82% in the experiment on SF-268 CNS; 95.1% in the experiment with SF-295 CNS; 106% in the experiment on SF-539 CNS; 90.9% in the experiment with UACC-257 melanoma. For the same compound, the growth with M14 melanoma was 70.7%; with HCT-15 colon, 81.3%.
As for `O=C(CCc1nnc2sc(Cc3ccccc3Cl)nn12)c1nc2ncccc2[nH]1`, the growth is 89.9% in the experiment on NCI-H23 lung; 93.5% with NCI-H322M lung; 92.3% in the experiment on HOP-62 NSCLC; 97.8% with NCI-H460 lung; 78.4% in the experiment on HOP-92 NSCLC; 81.5% with NCI-H522 lung. The growth was 104% with A549/ATCC NSCLC; 105% in the experiment with 786-0 renal; 109% in the experiment with COLO 205 colon; 101% with DU-145 prostate; 102% in the experiment on K-562 leukemia; 94.4% in the experiment on MALME-3M melanoma. Also, the growth with MDA-MB-231 breast was 73%; with RXF 393 renal, 104%; in the experiment on SF-268 CNS, 85.5%; in the experiment on SF-295 CNS, 99.6%; with SF-539 CNS, 94.2%; with UACC-257 melanoma, 107%. For the same compound, the figures for the growth in the experiment with M14 melanoma and in the experiment on HCT-15 colon were 96.5% and 98.9%, respectively.
